# Some compounds were tested as several samples or in several runs, with calls that do not always agree. The source made the active and inactive calls. How the source made its calls: active means hit-call score of the fitted dose curve at least 0.9, where 1 is the maximum; inactive means score below 0.9.
# Read-out: Macrophage colony-stimulating factor (MCSF), CSF1 (gene 1435)
# Experiment: BSK_hDFCGF_MCSF: BioMAP Diversity Plus: hDFCGF Assay for Macrophage colony-stimulating factor (MCSF) Biomarker Activity (AID 2283060)
# Conditions: primary human foreskin fibroblasts; actives raise or lower the signal
# Description: BSK_hDFCGF is a cell-based, multiplexed-readout assay that uses foreskin fibroblast, a human skin primary cell, with measurements taken at 24 hours after chemical dosing in a 96-well plate.BSK_hDFCGF_MCSF is an assay component measured in the BSK_hDFCGF assay. It measures M-CSF antibody related to regulation of gene expression using ELISA technology.Data from the assay component BSK_hDFCGF_MCSF was analyzed into 1 assay endpoint. This assay endpoint, BSK_hDFCGF_MCSF, was analyzed with bidirectional fitting relative to DMSO as the negative control and baseline of activity. Using a type of binding reporter, gain or loss-of-signal activity can be used to understand changes in the signaling as they relate to the gene CSF1. Furthermore, this assay endpoint can be referred to as a primary readout, because this assay has produced multiple assay endpoints where this one serves a signaling function. To generalize the intended target to other relatable targets, this assay endpoint is annotated to the cytokine intended target family, where the subfamily is colony stimulating factor.
# The levels of cell surface (or secreted, indicated by the prefix "s") biomarker endpoints were measured by ELISA. Overt cytotoxicity to cells in confluent adherent cultures (all systems other than the BT system) was assessed by measuring total protein levels using sulforhodamine B (SRB) staining in parallel cultures at the time of biomarker measurements, indicated as SRB endpoints. For proliferation assays for adherent cell types, individual cell types are cultured at sub-confluence and relative cell numbers quantified by SRB staining at time points optimized for each system (48 h: 3C and CASM3C systems; 72 h: BT and HDF3CGF systems; 96 h: SAg system). SRB was performed by staining cells with 0.1% SRB after fixation with 10% TCA and reading wells at 560 nm.Viability and proliferation of PBMC (T cells) was quantified by Alamar Blue reduction for the SAg and BT systems. For PBMC viability (referred to as PBMC Cytotoxicity within the assay endpoint names), cells were plated (75,000/well in a 96-well plate) and then chemical samples added for 1 h before addition of activators, SEB and TSST-1 (20 ng/mL final concentration each). Cells were incubated for 90 h. Then, Alamar Blue (20 uL/well) (Invitrogen, Cat DAL1100) was added for 6 h, and the plates were read with a fluorescence microplate reader at 546/580 nm (excitation/emission). For PBMC proliferation, cells were plated and activated as above but incubated for only 16 h prior to addition of Alamar Blue. Plates were read after 6 h.
SMILES,outcome,AC50
Cc1cccc(N)c1,inactive,
N#Cc1cc([N+](=O)[O-])ccc1N,inactive,
O=C(O)C1C(C(=O)O)C2(Cl)C(Cl)=C(Cl)C1(Cl)C2(Cl)Cl (stereo not given),inactive,
Cc1c([N+](=O)[O-])cc2c(c1[N+](=O)[O-])C(C)(C)CC2(C)C,,3.02 µM (active)
CCOS(=O)(=O)OCC,inactive,
c1ccc2c(c1)sc1ccccc12,inactive,
CCCCC(CC)COC(=O)c1c(Br)c(Br)c(Br)c(Br)c1C(=O)OCC(CC)CCCC (stereo not given),inactive,
Cc1ccc2c(c1N)C(=O)c1ccccc1C2=O,inactive,
CC(C)(C)c1ccc(O)cc1,inactive,
[N-]=[N+]=[N-],inactive,
Nc1ccc([N+](=O)[O-])cc1Cl,inactive,
Nc1cc2c3c(c1)C(c1ccccc1)=N[C@@H](NC(=O)c1cccnc1)C(=O)N3CC2,inactive,
FC(F)(F)C(F)(C(F)(F)F)C(F)(F)C(F)(F)CC1CO1 (stereo not given),inactive,
O=C(O)C(F)(F)C(F)(F)C(=O)O,inactive,
CCCCN(CCCC)SN(C)C(=O)Oc1cccc2c1OC(C)(C)C2,,7.15 µM (active)
OCC1CO1 (stereo not given),inactive,
CC(Cc1ccc(OCC(=O)O)cc1)NCC(O)c1csc(C(F)(F)F)n1 (stereo not given),inactive,
O=C(O)C(F)(F)OC(F)(F)C(F)(F)OC(F)(F)F,inactive,
CC(C)(C)OOC(C)(C)C,inactive,
ClC(Cl)=C(c1ccc(Cl)cc1)c1ccccc1Cl,,2.86 µM (active)

SMILES,outcome,AC50
c1ccc(OP(Oc2ccccc2)Oc2ccccc2)cc1,inactive,
CCCCOCCOP(=O)(OCCOCCCC)OCCOCCCC,inactive,
CCCCC(CC)COP(=O)(Oc1ccccc1)Oc1ccccc1 (stereo not given),,6.1 µM (active)
O=C(O)C=CC(F)(C(F)(F)F)C(F)(F)F,inactive,
O=S(=O)(F)C(F)(F)C(F)(F)C(F)(F)C(F)(F)C(F)(F)C(F)(F)C(F)(F)C(F)(F)F,inactive,
O=[N+]([O-])c1ccccc1,inactive,
CCOP(=S)(S)OCC,inactive,
Cc1ccc(O)cc1C,inactive,
O=[N+]([O-])c1ccc(Cl)c(Cl)c1,inactive,
COCCOCCO,inactive,
CCCCN(CCCC)N=O,inactive,
NC(=O)C(F)(F)C(F)(F)F,inactive,
O=C(O)C(F)(OC(F)(F)C(F)(F)C(F)(F)F)C(F)(F)F (stereo not given),inactive,
O=S1(=O)OCC2C(CO1)C1(Cl)C(Cl)=C(Cl)C2(Cl)C1(Cl)Cl (stereo not given),inactive,
OCC(F)(F)OC(F)(F)C(F)(F)OC(F)(F)C(F)(F)OC(F)(F)CO,inactive,14 µM (active)
CC(O)C(F)(F)C(F)(F)F (stereo not given),inactive,
CCCCCCCc1ccc(O)cc1,,20 µM (active)
Nc1ccc(Cl)cc1,inactive,
O=P(Oc1ccccc1)(Oc1ccccc1)Oc1ccccc1,,10.9 µM (active)

# Reference: PubChem BioAssay (EPA / NIEHS)
